In all, about 56,000 compounds went through this assay and about 320 (0.57%) were called active.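 How the source made its calls: active means activation above a cutoff set at the mean activation of all tested compounds plus 3 SD (cut at about 54% in these data); inactive means the rest, inconclusive results apart.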 Only a selection was taken, and actives are over-represented in it overall.

In the assay the target is Sphingosine 1-phosphate receptor 1 (Homo sapiens) (UniProt P21453). Nature of the assay: activation or potentiation of human S1P1 signaling – cell-based, primary and confirmation screens, CRE-bla reporter, primary screen (AID 449).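 Further: forskolin at 4 µM as EC80 and the EC20 agonist is SEW2871; 100% = SEW2871 at its EC100 plus forskolin at EC80.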 As to conditions: S1P1 CRE-bla cells, forskolin, beta-lactamase FRET, potentiator mode, at 9.5 µM, stronger effect = higher value, 100% = saturating reference agonist, 0% = basal, S1P1 agonist co-added at EC20, 2 nM.

Where [1] appears, read: measured here: confirmation screen, triplicate average.

Sphingosine 1-phosphate receptor 1 (Homo sapiens), sequence (P21453 whole entry, looked up): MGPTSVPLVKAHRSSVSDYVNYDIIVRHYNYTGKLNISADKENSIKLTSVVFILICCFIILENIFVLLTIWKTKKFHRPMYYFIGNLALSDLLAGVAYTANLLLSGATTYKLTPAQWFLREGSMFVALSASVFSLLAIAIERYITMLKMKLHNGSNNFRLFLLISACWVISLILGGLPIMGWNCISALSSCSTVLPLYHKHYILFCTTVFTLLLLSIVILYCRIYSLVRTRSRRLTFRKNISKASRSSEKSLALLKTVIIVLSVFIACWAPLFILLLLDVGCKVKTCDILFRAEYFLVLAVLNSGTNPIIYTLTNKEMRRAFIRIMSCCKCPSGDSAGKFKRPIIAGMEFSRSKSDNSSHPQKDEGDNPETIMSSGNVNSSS

As to `O=C(CCCOc1ccccc1)Nc1cccc(C(=O)O)c1`, the activation is 2.3% (inactive). Turning to `Cc1ccsc1C(=O)OCC(=O)c1cc(C)n(CC2CCCO2)c1C` (configuration not stated), the activation was 57% (active). Moreover, the activation under setting [1] turned out to be 84.7%.

As for `Cc1nc2c(c(=O)n1Cc1ccco1)c1nc3ccccc3nc1n2Cc1ccccc1`, the activation was 2.5% (inactive). `C#CCN1CC(C)/C(=N/O)CC1C` (configuration not stated): the activation is -13.4% (inactive). For the compound `CC1Cc2ccccc2N1C(=O)CSc1nnc(-c2ccc(S(=O)(=O)N3CCCCC3)cc2)o1` (configuration not stated), the activation is -18.5% (inactive).

In the case of `CCOC(=O)CSC1=C(C#N)C(c2sccc2C)CC(=O)N1` (configuration not stated), the activation is -11.6% (inactive). Regarding `CC[C@H]1CN2CCc3cc(OC)c(OC)cc3[C@@H]2C[C@@H]1C[C@H]1NCCc2cc(OC)c(OC)cc21`, the activation is 131% (active). The activation under setting [1] worked out at 101%. For `CCOC(=O)C1Cn2c(nc3c(c2=O)C(C)(CC)Cc2ccccc2-3)S1` (configuration not stated), the activation was -35.4% (inactive). In the case of `COC(=O)c1ccc(S(=O)(=O)c2ccc(C(=O)OC)s2)s1`, the activation is 1.7% (inactive). With `COc1ccc(CCNC(=O)CN2CCC(n3nnc4cc(F)ccc43)CC2)cc1OC`, the activation was -19.7% (inactive). The same measure, in the same setting: under `CC1(C)CC(=O)C2=C(C1)NCN(CCCN1CCOCC1)C2` stands -12.5% (inactive). With `CC12COC3(C(=O)Nc4ccc(Cl)cn4)CC1CCC32C` (configuration not stated), the activation was -10.8% (inactive). In the case of `CCOC(=O)C1CCN(c2ncnc3c2oc2ccc(Br)cc23)CC1`, the activation was 3.6% (inactive). As to `Cc1cc(OCCN2CCCC2)ccc1C(C)C`, the activation is -14.6% (inactive).

For the compound `O=C(c1cc(-c2ccc(O)cc2)on1)N1CCCc2ccccc21`, the activation is 15.4% (inactive). As to `CC(C)OCCCNc1ncnc2c1[nH]c1ccc(F)cc12`, the activation is 91.1% (active). For the same compound, the activation under setting [1] stood at 110%. Turning to `CCN1CCN(Cc2c(O)ccc3c(=O)c(-c4ccc(OC)c(OC)c4)c(C(F)(F)F)oc23)CC1`, the activation was -27.2% (inactive). As for `COc1ccc(CSc2nc(N3CCOCC3)c3c(c2C#N)CC(C)(C)OC3)cc1`, the activation was -11.9% (inactive). For `COc1ccc2nc(N3CCCC(O)C3)c(C#N)cc2c1` (configuration not stated), the activation is 16.4% (inactive). As for `COCCCn1c2nc3ccccc3nc2c2c(=O)n(Cc3ccc(Cl)cc3)c(C)nc21`, the activation is 6% (inactive). As to `COC(=O)c1sc(NC(=O)c2ccc(OC)cc2OC)nc1C`, the activation was 108% (active). Also, the activation under setting [1] was found to be 94.2%. As to `O=C1CC(c2cccc(Br)c2)C2=C(CCCC2=O)N1` (configuration not stated), the activation is -6.5% (inactive).

In the case of `Cc1cccn2c(=O)c3cc(C#N)c(=O)n(CCCN4CCOCC4)c3nc12`, the activation is -29% (inactive). Consider `O=C(c1cc(-c2ccccc2O)on1)N1CCCC1`, for which the activation was -19% (inactive). For `COc1ccc(N2C(=O)C3CCCN3C2c2cccc(OC)c2)cc1` (configuration not stated), the activation is 5.4% (inactive). In the case of `CN1CCN(c2cc(=O)n(-c3ccc(Cl)cc3)c(=O)[nH]2)CC1`, the activation was -1.5% (inactive). For the compound `CCOc1ccc(NC(=O)CSc2nc3c(c(=O)n2-c2ccccc2OC)SCC3)cc1`, the activation is -5.9% (inactive). For `CC1CN(Cc2nc3c(c(=O)n(C)c(=O)n3C)n2Cc2cccc(Cl)c2)CC(C)O1` (configuration not stated), the activation is -22.8% (inactive). For the compound `COC(=O)c1c(-c2ccc(C)cc2)csc1N`, the activation is 23% (inactive).

In the case of `COc1nc(NCc2ccc(Cl)cc2)nc(OC)n1`, the activation is -7.3% (inactive). Turning to `O=C1c2ccccc2C(O)N1Cc1ccccc1Cl` (configuration not stated), the activation was 15.2% (inactive). Same read-out and setting: as for `Cc1ccc(Cn2c(NC(=O)c3ccco3)nc3ccccc32)cc1`, the figure is -7.4% (inactive); as for `CCNC(=O)N1CCNC(=O)C1CC(=O)Nc1ccc(C(=O)OCC)cc1` (configuration not stated), -11.5% (inactive); as for `Cc1csc(NC(=O)C2CCCN2C(=O)OCC(C)C)n1` (configuration not stated), 6.7% (inactive). With `COc1ccccc1NC1=NC2(CCCC2)N=C(N)N1`, the activation was 5.5% (inactive).

Turning to `COc1ccc(C2C(C#N)=C(N)Oc3cc(N)ccc32)cc1OC` (configuration not stated), the activation is -18% (inactive). As to `Cc1nc2ccc(S(=O)(=O)NC(C(=O)N3CCCCCC3)C(C)C)cc2s1` (configuration not stated), the activation was -9.8% (inactive). Turning to `C=C(C)Cn1c(N2CCCC2)nc2c1c(=O)[nH]c(=O)n2C`, the activation was -3.8% (inactive). On to `CCn1c(SCCC(C)C)nnc1-c1c[nH]c2ccccc12`, for which the activation is 33% (inactive). In the case of `O=C(O)CN(Cc1ccco1)S(=O)(=O)c1ccccc1`, the activation was -18.7% (inactive). Regarding `COc1ccc(CCNc2ncnc3nc[nH]c23)cc1OC`, the activation was -11.4% (inactive).

For the compound `CC(C)CCNC(=O)CCNS(=O)(=O)c1ccc(Cl)cc1`, the activation was 12.2% (inactive). With `CCOC(=O)C1CCCN(C(=O)Cn2ncc3c(=O)oc4ccc(C)cc4c32)C1` (configuration not stated), the activation is -8.1% (inactive).

As to `COc1ccc(-n2nnc3c(=O)n(CC(=O)N4CCC(Cc5ccccc5)CC4)cnc32)cc1`, the activation is 18.2% (inactive). For `O=c1c(-c2ccc3c(c2)OCCO3)c(C(F)(F)F)oc2cc(O)cc(O)c12`, the activation was 84% (active). The activation under setting [1] stood at 95.4%.

For the compound `O=C(NC1CCN(Cc2ccccc2)CC1)c1ccccc1F`, the activation was -25.4% (inactive). Consider `COc1ccc(C2/C(=C(/O)c3ccc(OC(C)C)cc3)C(=O)C(=O)N2CCCN2CCOCC2)cc1` (configuration not stated), for which the activation is 10.9% (inactive). In the case of `CCC(C(=O)Nc1ncccn1)(C(F)(F)F)C(F)(F)F`, the activation was -4.8% (inactive).

As for `O=C(NCCN1C(=O)C2C3C=CC(C3)C2C1=O)Nc1ccccn1` (configuration not stated), the activation is 1.7% (inactive). Consider `COc1ccc(CC(=O)n2nc(-c3cccnc3)nc2N)cc1`, for which the activation is 2.4% (inactive). For the compound `CC(C)Cc1cc(C(=O)NCCc2ccccc2)no1`, the activation was 20.9% (inactive). `CCOC(=O)C1CCCN(C(=O)C2CCN(c3nnc(-n4cccc4)s3)CC2)C1` (configuration not stated): the activation was -27.3% (inactive). On the same count and under the same terms, under `N#CCCN1CCN(S(=O)(=O)c2ccc(S(=O)(=O)NC3CCCCC3)cc2)CC1` stands -9% (inactive). As to `CCc1cc(=O)oc2cc(OCC(=O)N3CCCc4ccccc43)ccc12`, the activation is -15.5% (inactive).

As to `CCCN1CCN(C(=O)Cn2ncc3ccccc32)CC1`, the activation was -19.3% (inactive).

For the compound `CC1(C)CC(=O)C(C=NCCC2=CCCCC2)=C(O)C1`, the activation was -14.2% (inactive). For `COc1ccc(S(=O)(=O)N2CCN(C(=O)c3cccs3)CC2)cc1OC`, the activation was 15.9% (inactive).

As for `COc1ccc(OC)c(C(=O)c2coc3ccc(OC)cc23)c1`, the activation was 7.5% (inactive). `Cc1nnc(SCC(N)=O)n1CC1CCCO1` (configuration not stated): the activation is -8.7% (inactive). As for `CCCOC(=O)c1cc2ccccc2oc1=O`, the activation was -2.5% (inactive). On the same count and under the same terms, under `O=P(c1cccs1)(c1cccs1)c1cccs1` stands -23.6% (inactive); under `CCOC(=O)N1CCN(C(=O)C2CCCN(c3ncnc4c3sc3cccc(F)c34)C2)CC1` (configuration not stated), -8.7% (inactive). `Cn1cc(S(=O)(=O)N2CCC(Cc3ccccc3)CC2)c(=O)n(C)c1=O`: the activation was -8.3% (inactive).

On to `O=C(CN1CCOc2ccccc21)N1CCC(Cc2ccccc2)CC1`, for which the activation was 6% (inactive). Still for that read-out and setting: as for `CCN1CCCC1CNc1ncnc2c1[nH]c1ccc(F)cc12` (configuration not stated), the figure is 4.2% (inactive); as for `CN(C)/C=C/c1c(C#N)c(=O)ncn1Cc1ccccc1`, -5.6% (inactive). On to `O=C(Cn1cnc2c(cnn2-c2ccc(F)cc2)c1=O)NCCc1ccccc1`, for which the activation is -3.5% (inactive). For `Cc1cccc(NC(=O)COc2ccccc2C)n1`, the activation is 15.3% (inactive). With `COc1ccc(-c2ccc(-c3noc(-c4ccncc4)n3)c(OC)n2)cc1`, the activation was -6.8% (inactive). As to `Cc1ccc(-c2nc(CS(=O)CC(=O)N3CCN(c4ncccn4)CC3)c(C)o2)cc1` (configuration not stated), the activation is -2.4% (inactive). With `Cc1ccc(C2CC(c3cccc(Br)c3)n3nc(N)nc3N2)cc1` (configuration not stated), the activation was -10.7% (inactive).

Regarding `O=c1oc2c(CN3CCCCC3)c(O)ccc2c2c1CCCCC2`, the activation was -2.6% (inactive). As to `CC(C)(C)Nc1c(N)c(=O)oc2ccccc12`, the activation is 9.1% (inactive).

Regarding `COc1ccc(OC)c(C(=O)CSc2nnc(-c3cccs3)o2)c1`, the activation was -31.3% (inactive).

Regarding `COc1ccc(-n2nc3c(c2NC(=O)Cc2cccc(C)c2)CS(=O)C3)cc1` (configuration not stated), the activation was -1.3% (inactive). As to `Cc1ccc(-n2ncc3c(N4CCN(c5ccc(F)cc5)CC4)ncnc32)c(C)c1`, the activation was -9.5% (inactive). In the case of `C=C(Br)CN1CCN(CC(=C)Br)CC1`, the activation was -15.8% (inactive). Consider `Cc1ccc(C(c2sc3nc(C)nn3c2O)N2CCN(c3ccccc3)CC2)cc1` (configuration not stated), for which the activation was -6.2% (inactive). On the same count and under the same terms, under `O=C(c1cccs1)N1CCCC(c2nc(-c3ccc(F)cc3)no2)C1` (configuration not stated) stands 22.8% (inactive); under `CS(=O)(=O)N(Cc1nc2sc3c(c2c(=O)[nH]1)CCCC3)C1CCCCC1`, -3.8% (inactive); under `CC1CCCN(Cc2nc3c(c(=O)n(C)c(=O)n3C)n2Cc2cccc3ccccc23)C1` (configuration not stated), 10.7% (inactive). `COC(=O)Cc1c(C)c2ccc(OCC(=O)NCc3ccc4c(c3)OCO4)cc2oc1=O`: the activation was -1.6% (inactive). With `CCOc1ccc2[nH]c(=O)c(CN(CCCO)C(C)=O)cc2c1`, the activation was 2.1% (inactive). The same measure, in the same setting: as for `Cc1ccnc(SCCn2c(N(C)Cc3ccccc3)nc3c2c(=O)n(C)c(=O)n3C)n1`, the figure is -31.4% (inactive). On to `CSCCC(NC(=O)c1ccc(=O)n(C)n1)c1nc2ccccc2[nH]1` (configuration not stated), for which the activation was -17.6% (inactive). Same read-out and setting: under `FC(F)(F)c1cc(-c2ccco2)nc(N2CCOCC2)n1` stands -22.2% (inactive); under `COc1ccc(C)c2sc(=NC(=O)c3ccc(C#N)cc3)n(C)c12`, -12.3% (inactive).

As to `COc1ccc(-c2nnc(SCC(=O)c3cccs3)o2)c(OC)c1`, the activation is 8.5% (inactive).

`Cc1ccc2c(c1)c1ncn(CCC3=CCCCC3)c(=O)c1n2C`: the activation is -12.4% (inactive). As for `COC(=O)c1sc(NC(=O)c2csc3c2CCCC3)nc1C`, the activation was 8.7% (inactive).

For the compound `COc1ccccc1-n1nnnc1S(=O)(=O)Cc1ccc(Cl)cc1`, the activation was 89.3% (active). Also, the activation under setting [1] was 76%. In the case of `CCC(CC)c1nnc(NS(=O)(=O)Cc2ccccc2)s1`, the activation was -23.9% (inactive).

Consider `Cc1ccc(-c2nn(-c3ccccc3)cc2CN(Cc2ccccc2)C(=O)CCC(=O)O)o1`, for which the activation was -15.4% (inactive). In the case of `CCCn1c(O)c(CN2CCCC(C)C2)c(C)c(C#N)c1=O` (configuration not stated), the activation is 1% (inactive).

For `c1ccc2c(c1)OCC(CNc1ncnc3nc[nH]c13)O2` (configuration not stated), the activation was 23.9% (inactive). Regarding `COc1cc(=O)[nH]c(=O)n1C(=O)Cc1ccccc1`, the activation was -7.8% (inactive).

For the origin of these results see PubChem BioAssay AID449 (The Scripps Research Institute Molecular Screening Center, 2006).
